From the supplement of paper PMC10849652
Targets with a hit are over-represented here; the source holds about 8,800 in all. About 0.5% of all pairs of compound and target were hits. Unmarked numbers belong to inactive results.

How the values were obtained:
Experiment in all cases: log2 fold change, soluble protein after heating vs DMSO (PISA); higher = thermal stabilisation; K562 lysate, 10 uM; active = over 0.2 and 3.5 SD of the protein, either way, in both replicates (recomputed)
erlotinib = compound: C#Cc1cccc(Nc2ncnc3cc(OCCOC)c(OCCOC)cc23)c1 [erlotinib]
Summary of the method: (§1)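 Following dounce homogenisation of K562 pellets in PBS pH 7.4 with 1 mM MgCl2, crude extract at 1 mg/mL protein was incubated for 30 min with 10 μM compound. Aliquots were then heated for 3 min over 48°C-58°C and pooled, NP-40 was added to 0.5% at 4°C, and soluble protein was recovered as the supernatant at 21,000xg for 90 min. Channel-sum-equalised TMTpro 16plex LC-MS/MS quantified this protein. Each value, from duplicates, is a log-two fold change in thermal stability relative to solvent controls.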

[1] = compound: C/C(=N\NC(=O)C1=CC(=CC=C1)S(=O)(=O)N2CCOCC2)/C3=C(C=CC(=C3)Cl)O
Summary of the method: as §1

[2] = compound: C1=CC(=CC=C1C2=NC3=C(N2)C=C(C=C3)C(=O)N)OC4=CC=C(C=C4)Cl
Summary of the method: as §1

[3] = compound: C1=CC2=C(C=CC(=C2)/C=C\3/C(=O)NC(=NCC4=CC=CS4)S3)N=C1
Summary of the method: as §1

[4] = compound: C1=CC2=NC=CN=C2C=C1/C=C/3\C(=O)NC(=O)S3
Summary of the method: as §1

[5] = compound: C1=CC=C(C=C1)C2=NC(=C(N2)C3=CC=NC=C3)C4=CC(=C(C=C4)Cl)O
Summary of the method: as §1

[6] = compound: C1=CC=C2C(=C1)C3=NNC4=CC=CC(=C43)C2=O
Summary of the method: as §1

[7] = compound: C1CCN(C1)C(=O)NC2=CC=CC(=C2)NC3=NC=C(C(=N3)NCCC4=CN=CN4)Br
Summary of the method: as §1

[8] = compound: C1CN(CCC1(CC2=CC=C(C=C2)Cl)N)C3=NC=NC4=C3C=CN4
Summary of the method: as §1

IRAK-1-4 Inhibitor I = compound: C1COCCN1CCN2C3=CC=CC=C3N=C2NC(=O)C4=CC(=CC=C4)[N+](=O)[O-] [IRAK-1-4 Inhibitor I]
Summary of the method: as §1

ibrutinib = compound: C=CC(=O)N1CCC[C@@H](n2nc(-c3ccc(Oc4ccccc4)cc3)c3c(N)ncnc32)C1 [ibrutinib]
Summary of the method: as §1

[9] = compound: CC(=O)c1cnc2ccc(-c3cc(Cl)c(O)c(Cl)c3)nc2c1N[C@H]1CC[C@H](CN(C)C)CC1
Summary of the method: as §1

ralimetinib = compound: CC(C)(C)Cn1c(N)nc2ccc(-c3[nH]c(C(C)(C)C)nc3-c3ccc(F)cc3)nc21 [ralimetinib]
Summary of the method: as §1

[10] = compound: CC(C)(O)CC(=O)NCCn1ccc2ncnc(Nc3ccc(Oc4cccc(C(F)(F)F)c4)c(Cl)c3)c21
Summary of the method: as §1

[11] = compound: CC(C)C1=C2N=C(C=C(N2N=C1)NCC3=CC=CC=C3)NCCCCCCN
Summary of the method: as §1

[12] = compound: CC1=C(C(CC(=O)N1)C2=CC=C(C=C2)C(F)(F)F)C(=O)NC3=C(C=C4C(=C3)C=NN4)F
Summary of the method: as §1

[13] = compound: CC1=C(C2=C(C=C1)C(=O)C3=CC=CC=C3N2CCCN)C
Summary of the method: as §1

[14] = compound: CC1=C(C=C(C=C1)NC(=O)C2=CC(=CC=C2)C(C)(C)C#N)NC3=CC4=C(C=C3)N=CN(C4=O)C
Summary of the method: as §1

[15] = compound: CC1=C(C=C(C=C1)NC(=O)C2=CC(=CC=C2)N(C)C)NC(=O)C3=CC=C(C=C3)O
Summary of the method: as §1

[16] = compound: CC1=CC=C(C=C1)SC2=C3C=C(SC3=CN=C2)C(=O)N
Summary of the method: as §1

Sequence of UniProt Q15404 (Q15404 whole entry, looked up): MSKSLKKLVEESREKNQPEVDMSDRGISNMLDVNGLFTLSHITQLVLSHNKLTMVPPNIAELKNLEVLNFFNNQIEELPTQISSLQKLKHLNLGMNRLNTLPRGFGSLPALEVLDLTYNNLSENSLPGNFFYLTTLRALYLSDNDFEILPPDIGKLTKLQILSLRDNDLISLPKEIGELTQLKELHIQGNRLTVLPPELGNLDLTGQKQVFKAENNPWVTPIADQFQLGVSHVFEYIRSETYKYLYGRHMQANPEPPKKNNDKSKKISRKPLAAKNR
Sequence of UniProt P38159 (P38159 whole entry, looked up): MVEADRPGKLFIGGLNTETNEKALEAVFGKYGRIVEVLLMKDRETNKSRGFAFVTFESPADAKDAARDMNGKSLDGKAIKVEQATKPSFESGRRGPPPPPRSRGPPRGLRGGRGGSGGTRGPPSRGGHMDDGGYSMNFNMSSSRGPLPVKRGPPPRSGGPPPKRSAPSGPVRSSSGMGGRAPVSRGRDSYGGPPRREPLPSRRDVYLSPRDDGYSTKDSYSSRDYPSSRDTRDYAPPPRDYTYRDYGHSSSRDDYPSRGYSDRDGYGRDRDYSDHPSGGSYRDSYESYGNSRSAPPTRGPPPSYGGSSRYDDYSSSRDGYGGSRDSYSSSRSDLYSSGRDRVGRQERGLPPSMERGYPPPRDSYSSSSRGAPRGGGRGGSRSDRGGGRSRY
Sequence of UniProt Q15418 (Q15418 whole entry, looked up): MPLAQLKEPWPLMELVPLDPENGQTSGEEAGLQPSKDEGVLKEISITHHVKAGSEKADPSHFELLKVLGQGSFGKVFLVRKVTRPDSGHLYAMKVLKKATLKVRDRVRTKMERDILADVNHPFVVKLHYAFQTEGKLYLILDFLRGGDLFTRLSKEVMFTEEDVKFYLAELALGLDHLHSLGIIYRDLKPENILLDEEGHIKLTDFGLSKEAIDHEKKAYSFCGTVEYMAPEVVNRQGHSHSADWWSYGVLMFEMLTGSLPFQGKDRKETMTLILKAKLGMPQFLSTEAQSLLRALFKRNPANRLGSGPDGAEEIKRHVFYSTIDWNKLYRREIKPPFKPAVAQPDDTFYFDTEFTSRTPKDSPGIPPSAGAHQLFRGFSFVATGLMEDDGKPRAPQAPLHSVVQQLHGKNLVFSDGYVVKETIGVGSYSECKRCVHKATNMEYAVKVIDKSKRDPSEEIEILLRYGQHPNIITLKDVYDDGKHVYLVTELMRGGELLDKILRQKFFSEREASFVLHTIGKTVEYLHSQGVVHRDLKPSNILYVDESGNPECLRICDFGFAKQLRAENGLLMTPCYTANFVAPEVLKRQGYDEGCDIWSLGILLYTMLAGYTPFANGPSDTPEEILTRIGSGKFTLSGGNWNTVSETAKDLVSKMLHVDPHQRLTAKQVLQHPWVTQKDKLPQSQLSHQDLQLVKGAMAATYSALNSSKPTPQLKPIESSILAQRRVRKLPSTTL
Sequence of UniProt Q9BVS4 (Q9BVS4 whole entry, looked up): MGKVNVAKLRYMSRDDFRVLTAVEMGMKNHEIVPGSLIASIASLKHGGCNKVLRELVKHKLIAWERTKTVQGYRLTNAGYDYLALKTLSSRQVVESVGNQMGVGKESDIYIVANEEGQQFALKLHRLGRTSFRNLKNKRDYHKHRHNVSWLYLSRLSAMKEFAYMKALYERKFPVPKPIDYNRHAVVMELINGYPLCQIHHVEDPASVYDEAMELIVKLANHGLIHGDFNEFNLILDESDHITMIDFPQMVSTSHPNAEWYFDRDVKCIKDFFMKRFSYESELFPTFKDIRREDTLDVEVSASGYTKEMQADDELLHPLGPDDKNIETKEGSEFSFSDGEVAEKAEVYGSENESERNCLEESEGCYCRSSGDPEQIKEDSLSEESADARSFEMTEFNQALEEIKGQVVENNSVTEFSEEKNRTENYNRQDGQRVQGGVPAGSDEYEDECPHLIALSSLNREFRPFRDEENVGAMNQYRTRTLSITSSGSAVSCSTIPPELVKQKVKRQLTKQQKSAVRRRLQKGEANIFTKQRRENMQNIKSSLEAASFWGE
Sequence of UniProt Q99708 (Q99708 whole entry, looked up): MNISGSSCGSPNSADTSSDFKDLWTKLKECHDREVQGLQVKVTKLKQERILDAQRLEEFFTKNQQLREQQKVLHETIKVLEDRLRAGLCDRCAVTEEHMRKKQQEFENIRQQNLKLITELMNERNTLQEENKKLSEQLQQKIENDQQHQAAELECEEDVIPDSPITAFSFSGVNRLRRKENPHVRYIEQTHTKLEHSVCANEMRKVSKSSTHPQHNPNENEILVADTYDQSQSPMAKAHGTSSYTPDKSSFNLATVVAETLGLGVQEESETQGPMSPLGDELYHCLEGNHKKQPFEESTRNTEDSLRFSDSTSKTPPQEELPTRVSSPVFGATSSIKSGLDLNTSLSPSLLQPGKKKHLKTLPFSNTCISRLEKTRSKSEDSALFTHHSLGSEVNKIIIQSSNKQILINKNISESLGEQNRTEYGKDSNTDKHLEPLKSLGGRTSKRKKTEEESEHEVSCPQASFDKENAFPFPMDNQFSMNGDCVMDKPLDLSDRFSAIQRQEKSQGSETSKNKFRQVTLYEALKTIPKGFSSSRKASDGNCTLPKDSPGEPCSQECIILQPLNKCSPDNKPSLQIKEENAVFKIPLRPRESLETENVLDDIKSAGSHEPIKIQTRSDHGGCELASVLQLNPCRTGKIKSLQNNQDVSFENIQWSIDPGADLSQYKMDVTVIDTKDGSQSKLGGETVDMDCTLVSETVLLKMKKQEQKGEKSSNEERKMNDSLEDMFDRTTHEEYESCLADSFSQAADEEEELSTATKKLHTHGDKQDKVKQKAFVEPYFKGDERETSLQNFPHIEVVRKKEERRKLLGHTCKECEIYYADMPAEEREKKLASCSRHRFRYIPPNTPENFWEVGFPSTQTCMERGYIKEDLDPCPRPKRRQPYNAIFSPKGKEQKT
Sequence of UniProt P23921 (P23921 whole entry, looked up): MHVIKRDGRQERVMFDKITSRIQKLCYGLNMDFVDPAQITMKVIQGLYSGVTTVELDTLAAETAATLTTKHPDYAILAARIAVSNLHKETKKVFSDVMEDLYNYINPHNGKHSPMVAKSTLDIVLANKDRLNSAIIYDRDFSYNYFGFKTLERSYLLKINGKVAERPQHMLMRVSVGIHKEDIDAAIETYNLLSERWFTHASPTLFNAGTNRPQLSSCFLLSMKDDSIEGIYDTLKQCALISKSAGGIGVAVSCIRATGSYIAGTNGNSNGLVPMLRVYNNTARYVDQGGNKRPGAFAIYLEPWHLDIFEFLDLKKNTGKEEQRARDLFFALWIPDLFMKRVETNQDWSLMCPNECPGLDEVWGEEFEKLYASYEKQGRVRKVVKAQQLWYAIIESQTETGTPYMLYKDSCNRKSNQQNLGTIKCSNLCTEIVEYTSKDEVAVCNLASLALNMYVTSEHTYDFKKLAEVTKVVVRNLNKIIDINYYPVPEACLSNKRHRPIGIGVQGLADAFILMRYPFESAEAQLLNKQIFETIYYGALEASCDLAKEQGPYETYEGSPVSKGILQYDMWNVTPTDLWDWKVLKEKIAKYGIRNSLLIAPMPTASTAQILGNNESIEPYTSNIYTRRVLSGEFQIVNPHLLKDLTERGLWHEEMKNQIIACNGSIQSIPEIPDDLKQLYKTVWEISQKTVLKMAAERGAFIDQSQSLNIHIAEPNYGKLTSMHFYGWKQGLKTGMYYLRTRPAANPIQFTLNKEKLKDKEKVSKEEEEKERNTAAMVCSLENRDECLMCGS
Sequence of UniProt Q7L523 (Q7L523 whole entry, looked up): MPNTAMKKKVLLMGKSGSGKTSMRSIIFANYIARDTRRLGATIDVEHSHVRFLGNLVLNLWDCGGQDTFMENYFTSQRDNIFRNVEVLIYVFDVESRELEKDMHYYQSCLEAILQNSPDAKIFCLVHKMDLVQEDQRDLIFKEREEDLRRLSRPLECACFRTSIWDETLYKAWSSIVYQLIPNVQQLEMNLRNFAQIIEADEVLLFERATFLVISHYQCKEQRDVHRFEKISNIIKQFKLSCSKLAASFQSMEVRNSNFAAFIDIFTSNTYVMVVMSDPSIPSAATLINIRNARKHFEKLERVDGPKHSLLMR
Sequence of UniProt Q9H0R6 (Q9H0R6 whole entry, looked up): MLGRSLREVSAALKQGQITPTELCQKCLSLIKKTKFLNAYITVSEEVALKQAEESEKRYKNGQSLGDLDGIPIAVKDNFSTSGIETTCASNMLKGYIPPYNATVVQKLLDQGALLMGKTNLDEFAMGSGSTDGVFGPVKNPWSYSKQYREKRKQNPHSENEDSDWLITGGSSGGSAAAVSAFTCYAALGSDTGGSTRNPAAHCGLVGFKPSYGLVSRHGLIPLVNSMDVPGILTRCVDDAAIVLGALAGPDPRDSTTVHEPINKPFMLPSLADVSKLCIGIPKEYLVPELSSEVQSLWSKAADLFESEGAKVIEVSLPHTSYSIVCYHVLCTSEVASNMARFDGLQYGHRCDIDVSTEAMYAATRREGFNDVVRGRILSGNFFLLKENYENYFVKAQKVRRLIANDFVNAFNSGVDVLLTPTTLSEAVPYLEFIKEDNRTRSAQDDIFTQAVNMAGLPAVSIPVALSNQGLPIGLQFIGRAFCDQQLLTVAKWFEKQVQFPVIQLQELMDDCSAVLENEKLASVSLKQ
Sequence of UniProt P18754 (P18754 whole entry, looked up): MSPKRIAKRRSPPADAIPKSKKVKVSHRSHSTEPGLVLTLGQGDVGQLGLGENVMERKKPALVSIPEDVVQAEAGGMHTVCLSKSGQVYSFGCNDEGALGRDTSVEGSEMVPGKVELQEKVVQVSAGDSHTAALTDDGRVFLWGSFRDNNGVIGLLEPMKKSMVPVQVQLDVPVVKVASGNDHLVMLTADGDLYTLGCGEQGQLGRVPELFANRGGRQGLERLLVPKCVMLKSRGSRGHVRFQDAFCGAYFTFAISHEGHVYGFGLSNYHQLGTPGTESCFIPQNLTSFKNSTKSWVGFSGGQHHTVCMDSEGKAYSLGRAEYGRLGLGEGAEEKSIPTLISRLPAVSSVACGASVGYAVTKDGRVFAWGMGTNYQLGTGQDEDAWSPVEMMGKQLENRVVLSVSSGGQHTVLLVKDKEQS

Target	log2 fold change (erlotinib)	log2 fold change [1]	log2 fold change [2]	log2 fold change [3]	log2 fold change [4]	log2 fold change [5]	log2 fold change [6]	log2 fold change [7]	log2 fold change [8]	log2 fold change (IRAK-1-4 Inhibitor I)	log2 fold change (ibrutinib)	log2 fold change [9]	log2 fold change (ralimetinib)	log2 fold change [10]	log2 fold change [11]	log2 fold change [12]	log2 fold change [13]	log2 fold change [14]	log2 fold change [15]	log2 fold change [16]
RRM1 (UniProt P23921)	0.018	-0.019	0.007	0.025	0.029	-0.01	-0.043	-0.046	-0.022	0.021	0.025	0	0.005	-0.01	0.022	0	-0.033	-0.009	0.024	0.016
RIOK2 (UniProt Q9BVS4)	-0.018	-0.045	-0.015	0.07	0.038	0.029	0.395 (active)	-0.01	-0.019	-0.005	-0.012	0.512 (active)	0.026	-0.014	-0.021	-0.018	-0.011	-0.016	0.013	0.052
RPS29 (UniProt P62273)	0.088	0.023	0.018	-0.064	-0.026	0.017	0.051	0.018	-0.037	0.046	0.002	0.025	-0.138	0.03	-0.109	0.086	-0.093	-0.108	-0.068	0.058
QRSL1 (UniProt Q9H0R6)	-0.01	-0.003	0.004	-0.14	-0.111	0.002	0.116	-0.017	0.022	-0.01	-0.171	-0.059	0.018	-0.064	0.066	-0.003	-0.073	-0.041	0.027	0.076
RCC1 isoform 2 (UniProt P18754)	0.016	0.005	-0.033	0	0.017	0.007	-0.024	-0.008	-0.043	-0.022	-0.008	0.012	0.041	0.019	0.015	-0.048	-0.037	-0.01	0.036	0.01
RBMX (UniProt P38159)	0	0.019	-0.056	0.016	0.013	0.025	0.018	0.06	0.029	-0.012	-0.034	-0.132	0.004	0.032	-0.029	-0.017	0.035	-0.016	-0.016	-0.006
RRAGA (UniProt Q7L523)	-0.022	-0.019	0.001	-0.065	0.118	-0.107	-0.008	-0.062	0.005	0.026	-0.114	0.008	-0.112	-0.524	0.006	0.005	-0.089	0.079	0.343	-0.113
RBBP8 isoform 2 (UniProt Q99708)	0.073	-0.129	-0.031	0.074	0.295 (active)	-0.004	-0.019	-0.017	-0.032	0.033	-0.204	0.005	-0.086	0.011	-0.006	0.003	-0.018	-0.066	-0.006	-0.143
RPL27 (UniProt P61353)	0.002	-0.02	-0.04	-0.033	0.011	0.011	0.03	0.052	-0.014	-0.014	0.037	-0.014	-0.025	-0.018	-0.01	-0.067	-0.051	0	-0.01	0.014
RSU1 (UniProt Q15404)	0.017	0.006	-0.039	-0.052	-0.011	-0.003	0.017	0.009	-0.027	0	0	0.005	-0.005	-0.02	0.005	0.019	-0.022	-0.017	-0.027	-0.012
RANBP6 (UniProt O60518)	0.045	-0.043	-0.003	-0.034	0.061	0.027	0.021	0.044	-0.019	0.04	-0.034	-0.05	0.025	-0.066	-0.034	-0.005	-0.017	-0.009	0.026	0.009
RPS6KA1 (UniProt Q15418)	0.001	-0.064	0.006	-0.029	0.04	0.13	0.509 (active)	-0.009	0.06	-0.036	0.047	0.555 (active)	0.32	-0.077	-0.011	-0.032	-0.035	-0.043	-0.052	-0.023
RAPGEF2, A0A2R8YGD3	-0.009	0.16	0.038	0.042	-0.083	-0.047	0.053	0.007	-0.085	0.007	-0.059	0.007	0.008	-0.037	0.008	0.054	-0.07	0.025	-0.025	0.023
RPL37A (UniProt P61513)	-0.012	-0.067	-0.006	-0.011	-0.03	0.03	0.064	0.039	-0.035	-0.023	-0.005	0.002	-0.041	0.03	-0.009	-0.021	-0.032	0.038	0.004	0.051
RAB21 (UniProt Q9UL25)	0	-0.008	0.015	0.02	0.02	-0.028	-0.034	0.026	0.012	0.045	0.026	-0.004	0.057	-0.02	-0.002	0.019	0.021	-0.023	-0.002	0.015
RBM22 (UniProt Q9NW64)	0.028	-0.005	0.025	-0.07	0.013	-0.034	-0.021	-0.02	0.009	0.018	0.01	-0.007	-0.03	-0.044	-0.033	0.009	-0.014	0.043	-0.01	-0.006
